Screens (PubChem BioAssay)
TRHR agonist – qHTS for Small Molecule Agonists and Allosteric Enhancers of Human TRH Receptor: Primary Screen for Agonists | TRHR cells, calcium flux fluo-8, FDSS agonist mode | activation, % at 2 µM | hit rate 0.18% among 360,000 | AID 493084, 2011 | Thyrotropin-releasing hormone receptor (Homo sapiens), P34981; also: 0% is about no effect
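TRHR-expressing cells loaded with fluo-8 calcium dye; 23 nL library compound pin-transferred, kinetic FDSS fluorescence (Ex 480/Em 530) recorded about 180 s for agonist-induced calcium release, before a 10 nM TRH EC20 addition for potentiator mode.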
D1 potentiator – Potentiators of Human D1 Dopamine Receptor: qHTS | D(1A) dopamine receptor (Homo sapiens), P21728 | HEK293 TREx D1 cells, calcium flux, dopamine EC20 potentiation | potentiation, % at 10 µM | hit rate 0.036% among 360,000; in the data active = potentiation above about 30%; also: 0% is about no effect
Target sequence (P21728 whole entry, looked up): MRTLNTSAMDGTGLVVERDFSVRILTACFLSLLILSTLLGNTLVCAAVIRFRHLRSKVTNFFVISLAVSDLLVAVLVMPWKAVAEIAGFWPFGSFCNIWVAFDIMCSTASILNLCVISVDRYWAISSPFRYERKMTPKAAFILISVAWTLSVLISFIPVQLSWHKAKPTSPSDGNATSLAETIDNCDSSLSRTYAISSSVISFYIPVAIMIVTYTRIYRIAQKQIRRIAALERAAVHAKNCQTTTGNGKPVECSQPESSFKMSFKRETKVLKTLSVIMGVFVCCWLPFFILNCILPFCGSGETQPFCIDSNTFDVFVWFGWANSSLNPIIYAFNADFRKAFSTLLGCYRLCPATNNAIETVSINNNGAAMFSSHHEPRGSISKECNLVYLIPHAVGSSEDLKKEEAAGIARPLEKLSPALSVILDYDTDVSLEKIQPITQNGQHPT
D1 antag – Antagonist of Human D 1 Dopamine Receptor: qHTS; D(1A) dopamine receptor (Homo sapiens), P21728; HEK293 TREx D1 cells, calcium flux, dopamine EC80; active compounds read low; activity change, negative = inhibition, % at 10 µM; hit rate 3.2% among 360,000; AID 504652, 2011; in the data active = activity change below about -30%; also: % is scaled to controls: 0 for no effect and ±100 for the full control effect
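Tetracycline-induced HEK293 Trex D1 cells, force-coupled to calcium, dye-loaded; compounds added and read 180 s, then EC80 dopamine added and calcium flux tracked kinetically another 180 s.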
D1 agonist – Allosteric Agonists of the Human D1 Dopamine Receptor: qHTS | hit rate 1% among 360,000 | HEK293 T-REx D1 cells, calcium flux, agonist mode | activation, % at 2 µM; also: 0% is about no effect
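Agonism was scored from calcium flux recorded over 180 s (1 read/s) after pintool compound addition, following a 10-cycle baseline. Cells were inducible force-coupled HEK293 TREx D1, plated overnight at 30 C and loaded with no-wash calcium dye.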
TRHR enhancer – qHTS for Small Molecule Agonists and Allosteric Enhancers of Human TRH Receptor: Primary Screen for Enhancers; Thyrotropin-releasing hormone receptor (Homo sapiens), P34981; TRHR cells, fluo-8 calcium fluorescence, EC20 TRH enhancement; enhancement, % at 2 µM; hit rate 0.66% among 360,000; AID 493056, 2011; in the data active = enhancement above about 30%; also: 0% is about no effect
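Enhancer read-out: after compound pinning and an initial kinetic agonist-mode read, an EC20 of TRH (10 nM final) was injected and fluo-8 calcium signal (Ex 480/Em 530) followed at 1 s/cycle for 100 cycles in TRHR-expressing cells.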
* marks the source's active call; other numbers are inactive results. Compounds with a hit are over-represented: about 4.7% of the library has one in this group of screens. Rule as the data show it, unless noted: active = activation above about 30%; inactive = the rest.

Results for CN(CCOc1ccc(Cl)cc1)CC(O)c1ccccc1 (stereo not given) ?
TRHR agonist: -2; D1 potentiator: -5; D1 antag: -6; D1 agonist: 33*; TRHR enhancer: -10

How did CCc1ccc(NC(=O)N2CC(C)Oc3ccc(C)cc32)cc1 (stereo not given) do in these assays?
TRHR agonist: 0; D1 potentiator: -2; D1 antag: 3; D1 agonist: 2; TRHR enhancer: 3

How did CC(C)c1ccc(S(=O)(=O)c2cn(CC(=O)Nc3ccc(F)cc3)c3ccccc3c2=O)cc1 do in these assays?
TRHR agonist: 0; D1 potentiator: -2; D1 antag: -1; D1 agonist: 3; TRHR enhancer: 2

Results for CCN(C(=O)COC(=O)c1ccccc1SCC(=O)NC1CCCCCCC1)C1CCS(=O)(=O)C1 (stereo not given) ?
TRHR agonist: 1; D1 potentiator: -1; D1 antag: 13; D1 agonist: 0; TRHR enhancer: 8

Results for Cc1ccc(N(C)S(=O)(=O)c2cccc(C(=O)Nc3ccc(C)cn3)c2)cc1 ?
TRHR agonist: 0; D1 potentiator: 4; D1 antag: -88*; D1 agonist: 3; TRHR enhancer: 2

How did CCCOC(=O)C(=O)NNc1ccccc1 do in these assays?
TRHR agonist: 0; D1 potentiator: -13; D1 antag: -4; D1 agonist: 2; TRHR enhancer: 32*

How did CCOC(=O)c1ccccc1NC(=O)COC(=O)C(CC(C)C)NC(N)=O (stereo not given) do in these assays?
TRHR agonist: -1; D1 potentiator: -2; D1 antag: -2; D1 agonist: 2; TRHR enhancer: 41*

Results for O=C(/C=C/c1cn(CC(O)CN2CCCCCC2)c2ccccc12)c1cccs1 (stereo not given) ?
TRHR agonist: 11; D1 potentiator: -8; D1 antag: -21; D1 agonist: 77*; TRHR enhancer: 5

What do the screens show for `O=C(O)c1cc(-c2ccc(C(F)(F)F)cc2)nc2n[nH]c(-c3ccccc3)c12`?
TRHR agonist: 0; D1 potentiator: -3; D1 antag: -3; D1 agonist: 20; TRHR enhancer: 7

Results for COc1cccc(NC(=O)Nc2cc(-c3cn4cccnc4n3)ccc2OC)c1 ?
TRHR agonist: 0; D1 potentiator: -2; D1 antag: 5; D1 agonist: 0; TRHR enhancer: 34*

How did COc1ccccc1C(=O)Nc1nnc(SCc2cc(=O)c3cc(Cl)ccc3[nH]2)s1 do in these assays?
TRHR agonist: 0; D1 potentiator: 3; D1 antag: -7; D1 agonist: 0; TRHR enhancer: -2

What do the screens show for `COCCNC(=O)CN(CCc1ccccc1)S(=O)(=O)c1ccc(Br)cc1`?
TRHR agonist: 0; D1 potentiator: -12; D1 antag: 13; D1 agonist: 1; TRHR enhancer: -7

Results for Cc1ccc2nc(-c3cccc(NC(=O)c4cccc5ccccc45)c3)oc2c1 ?
TRHR agonist: 1; D1 potentiator: -2; D1 antag: -10; D1 agonist: 2; TRHR enhancer: 2

How did CC(C)c1nn2c(=O)cc(COC(=O)c3cccs3)nc2s1 do in these assays?
TRHR agonist: 1; D1 potentiator: -3; D1 antag: 25; D1 agonist: 2; TRHR enhancer: 1

How did O=C(CNc1cc(S(=O)(=O)N2CCCC2)ccc1OCC(F)(F)F)Nc1cc(Cl)cc(Cl)c1 do in these assays?
TRHR agonist: 1; D1 potentiator: -1; D1 antag: 3; D1 agonist: 4; TRHR enhancer: 4
